Assay results from PubChem BioAssay (NCI).
The panel holds about 79,000 compounds, 15% with a hit somewhere; the sample as a whole holds those more often. The source made the active and inactive calls. Rule as the data show it: active = growth inhibition above about 70%; inactive = the rest.

Columns and labels:
[1] = NCI Yeast Anticancer Drug Screen. Data for the rad52 strain (AID 147);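 also: 0% = growth of vehicle-treated control cultures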; details: S. cerevisiae rad52 mutant growth inhibition, active compounds read high
Method in brief: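 The repair-mutant yeast strain was incubated with compounds, then growth was read and inhibition derived relative to vehicle.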

[2] = NCI Yeast Anticancer Drug Screen. Data for the wt1 strain (AID 149);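 also: 0% = growth of vehicle-treated wt1 cultures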; details: S. cerevisiae wt1 strain (SPY 50644) growth inhibition, active compounds read high
Method in brief: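 The wt1 strain was treated with compounds, and growth was compared with vehicle-treated cultures to give inhibition.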

[3] = NCI Yeast Anticancer Drug Screen. Data for the mgt1 strain (AID 153); details: S. cerevisiae mgt1 mutant growth inhibition, active compounds read high
Method in brief: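 Vehicle-normalized growth inhibition is determined in mgt1 yeast, a strain selected for a defined alteration in DNA repair or cell cycle control.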

[4] = NCI Yeast Anticancer Drug Screen. Data for the rad50 strain (AID 155);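 also: 0% = growth of vehicle-only cultures of the same strain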; details: S. cerevisiae rad50 strain growth inhibition, active compounds read high
Method in brief: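 Cells are treated with compound, grown, and their growth is then scored against vehicle-only cultures of the same repair-deficient yeast strain.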

[5] = NCI Yeast Anticancer Drug Screen. Data for the mec2-1 strain (AID 157); details: S. cerevisiae mec2-1 strain, active compounds read high
Method in brief: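 Mutant yeast (mec2-1) grown with compound; growth inhibition relative to vehicle control reported.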

[6] = NCI Yeast Anticancer Drug Screen. Data for the rad14 strain (AID 159);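 also: 0% = growth of vehicle-treated control cultures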; details: S. cerevisiae rad14 strain growth inhibition, active compounds read high
Method in brief: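 Readout: yeast growth inhibition, referenced to vehicle-only cultures. Strain bears a defined alteration in DNA damage repair.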

[7] = NCI Yeast Anticancer Drug Screen. Data for the sgs1 mgt1 strain (AID 161);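 also: 0% = growth of cultures given vehicle only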; details: S. cerevisiae sgs1 mgt1 strain, active compounds read high
Method in brief: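 Percent growth inhibition was derived by comparing compound-exposed mutant yeast with vehicle-exposed cultures. The strain carries alterations in DNA damage repair.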

[8] = NCI Yeast Anticancer Drug Screen. Data for the CLN2oe strain (AID 163);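 also: 0% = growth of vehicle-only control cultures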; details: S. cerevisiae CLN2oe strain, active compounds read high
Method in brief: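 Compounds are applied to yeast harbouring a defined cell-cycle control change; reduced growth compared with vehicle-treated controls gives the value.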

[9] = NCI Yeast Anticancer Drug Screen. Data for the cln2 rad14 strain (AID 165);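 also: 0% = growth equal to vehicle treated cultures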; details: S. cerevisiae cln2 rad14 strain, active compounds read high
Method in brief: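 Readout is yeast growth inhibition versus vehicle-treated controls, using a strain with cln2 and rad14 alterations exposed to compound.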

[10] = NCI Yeast Anticancer Drug Screen. Data for the bub3 strain (AID 167); details: S. cerevisiae bub3 mutant strain, active compounds read high
Method in brief: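 Part of a panel of yeast mutants defective in DNA damage repair or cell cycle regulation. Each strain is grown with compound, and inhibition is calculated relative to solvent-treated cultures.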

[11] = NCI Yeast Anticancer Drug Screen. Data for the wt2 strain (AID 169);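 also: 0% = growth of vehicle-treated yeast cultures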; details: S. cerevisiae wt2 strain growth inhibition, active compounds read high
Method in brief: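 Against vehicle-treated controls, the growth of yeast exposed to each compound was compared, and the inhibition was recorded.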

[12] = NCI Yeast Anticancer Drug Screen. Data for the mlh1 strain (AID 171);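 also: 0% = growth of vehicle-treated control cultures of the same strain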; details: S. cerevisiae mlh1 strain growth inhibition, active compounds read high
Method in brief: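 Measured: yeast growth. Reference: vehicle-treated controls. Organism: strain with a defined alteration affecting DNA damage repair or cell cycle control, treated with compound.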

[13] = NCI Yeast Anticancer Drug Screen. Data for the mlh1 rad18 strain (AID 175); details: S. cerevisiae mlh1 rad18 strain growth inhibition, active compounds read high
Method in brief: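 Genetically defined yeast (DNA repair-deficient) exposed to compounds; growth inhibition determined relative to vehicle.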

[14] = NCI Yeast Anticancer Drug Screen. Data for the rad18 strain (AID 177); details: S. cerevisiae rad18 mutant growth inhibition, active compounds read high
Method in brief: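 Vehicle-treated cultures served as the baseline for scoring compound-induced growth inhibition in DNA-repair-mutant yeast.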

[15] = NCI Yeast Anticancer Drug Screen. Data for the sgs1 strain (AID 173);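 also: 0% = growth of vehicle-only control cultures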; details: S. cerevisiae sgs1 mutant, active compounds read high
Method in brief: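 Each compound was added to cultures of the altered yeast strain. Growth was recorded, and inhibition was derived by comparison with vehicle controls.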

[16] = at 5.0 µM (retest, dose inferred, filed as 0.5)
[17] = at 50.0 µM (retest, dose inferred, filed as 5.0)

Measured: growth inhibition

C/C(=N\O)C1CC2C=C(C#N)C1N(Cc1ccccc1)C2 (stereo unspecified)
active: [14]; at 33.0 µM 77% | [14]; at 100.0 µM 86%
inactive: [1]; at 1.2 µM -5% | [1]; at 3.7 µM -3% | [1]; at 11.0 µM -1% | [1]; at 33.0 µM 1% | [1]; at 100.0 µM 8% | [2]; at 1.2 µM 0% | [2]; at 3.7 µM 4% | [2]; at 11.0 µM 1% | [2]; at 33.0 µM -1% | [2]; at 100.0 µM -1% | [3]; at 1.2 µM -5% | [3]; at 3.7 µM -4% | [3]; at 11.0 µM -5% | [3]; at 33.0 µM -3% | [3]; at 100.0 µM -1% | [4]; at 1.2 µM -3% | [4]; at 3.7 µM -3% | [4]; [16] -6% | [4]; at 11.0 µM 0% | [4]; at 33.0 µM 0% | [4]; [17] -1% | [4]; at 50.0 µM 8.05% | [4]; at 100.0 µM 5% | [5]; at 1.2 µM 0% | [5]; at 3.7 µM 3% | [5]; [16] -16% | [5]; at 11.0 µM 4% | [5]; at 33.0 µM 4% | [5]; [17] -13% | [5]; at 50.0 µM 7.3% | [5]; at 100.0 µM 0% | [6]; at 1.2 µM -3% | [6]; at 3.7 µM -1% | [6]; at 11.0 µM 2% | [6]; at 33.0 µM 1% | [6]; at 100.0 µM 7% | [7]; [16] -10% | [7]; [17] 24% | [7]; at 50.0 µM 3.75% | [8]; at 1.2 µM -5% | [8]; at 3.7 µM -14% | [8]; at 11.0 µM -7% | [8]; at 33.0 µM -2% | [8]; at 100.0 µM -2% | [9]; [16] -1% | [9]; [17] 8% | [9]; at 50.0 µM 11.3% | [10]; at 1.2 µM -4% | [10]; at 3.7 µM -5% | [10]; [16] -3% | [10]; at 11.0 µM -3% | [10]; at 33.0 µM -2% | [10]; [17] 13% | [10]; at 50.0 µM 10.7% | [10]; at 100.0 µM -5% | [11]; at 1.2 µM -1% | [11]; at 3.7 µM -2% | [11]; at 11.0 µM -3% | [11]; at 33.0 µM -2% | [11]; at 100.0 µM -2% | [12]; at 1.2 µM -3% | [12]; at 3.7 µM 0% | [12]; at 11.0 µM 0% | [12]; at 33.0 µM 0% | [12]; at 100.0 µM 0% | [13]; [16] 0% | [13]; [17] 62% | [13]; at 50.0 µM 9% | [14]; at 1.2 µM 5% | [14]; at 3.7 µM 13% | [14]; at 11.0 µM 40%

O=Cc1cccc2ccc3ccccc3c12
inactive: [1]; at 1.2 µM -6% | [1]; at 3.7 µM 0% | [1]; at 11.0 µM 7% | [1]; at 33.0 µM 62% | [2]; at 1.2 µM -6% | [2]; at 3.7 µM -5% | [2]; at 11.0 µM -8% | [2]; at 33.0 µM 7% | [2]; at 100.0 µM 52% | [3]; at 1.2 µM -2% | [3]; at 3.7 µM -4% | [3]; at 11.0 µM -3% | [3]; at 33.0 µM 32% | [4]; at 1.2 µM -7% | [4]; at 3.7 µM -12% | [4]; [16] -102% | [4]; at 11.0 µM 12% | [5]; at 1.2 µM -1% | [5]; at 3.7 µM -1% | [5]; [16] -45% | [5]; at 11.0 µM 1% | [5]; at 33.0 µM 1% | [5]; [17] 41% | [6]; at 1.2 µM -1% | [6]; at 3.7 µM 1% | [6]; at 11.0 µM 9% | [7]; [16] -56% | [8]; at 1.2 µM -1% | [8]; at 3.7 µM 0% | [8]; at 11.0 µM 9% | [8]; at 33.0 µM 15% | [9]; [16] -52% | [9]; [17] 2% | [10]; at 1.2 µM -7% | [10]; at 3.7 µM -4% | [10]; [16] -54% | [10]; at 11.0 µM -3% | [10]; at 33.0 µM 4% | [11]; at 1.2 µM -2% | [11]; at 3.7 µM -2% | [11]; at 11.0 µM -3% | [11]; at 33.0 µM 26% | [12]; at 1.2 µM 5% | [12]; at 3.7 µM -5% | [12]; at 11.0 µM -2% | [12]; at 33.0 µM 63% | [15]; at 1.2 µM -1% | [15]; at 3.7 µM -2% | [15]; at 11.0 µM 4% | [15]; at 33.0 µM 57% | [13]; [16] -91% | [14]; at 1.2 µM -6% | [14]; at 3.7 µM -2% | [14]; at 11.0 µM 6% | [14]; at 33.0 µM 43%
active: [1]; at 100.0 µM 98% | [3]; at 100.0 µM 98% | [4]; at 33.0 µM 94% | [4]; [17] 89% | [4]; at 50.0 µM 99.3% | [4]; at 100.0 µM 97% | [5]; at 50.0 µM 99.5% | [5]; at 100.0 µM 96% | [6]; at 33.0 µM 71% | [6]; at 100.0 µM 99% | [7]; [17] 73% | [7]; at 50.0 µM 98.2% | [8]; at 100.0 µM 88% | [9]; at 50.0 µM 98.7% | [10]; [17] 81% | [10]; at 50.0 µM 98.7% | [10]; at 100.0 µM 97% | [11]; at 100.0 µM 80% | [12]; at 100.0 µM 98% | [15]; at 100.0 µM 99% | [13]; [17] 82% | [13]; at 50.0 µM 98.8% | [14]; at 100.0 µM 98%
